Most compounds without a hit are left out; they make up all but 2.4% or so of the library.
POLK inh: blocks human DNA polymerase kappa activity; Q9UBT6; purified Pol kappa, fluorescent DNA synthesis assay, 10 min; Potency, µM (series often up to 107 µM), for the others: top-dose activity, negative = inhibition, actives largely listed as inhibitors; 0.53% of 400,000 active; AID 588579; also: % is scaled to controls: 0 for no effect and ±100 for the full control effect
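Here, compound and 10 nM enzyme are combined for 15 min at room temperature; adding 50 nM substrate (final) starts DNA synthesis, tracked by fluorescence at 0 and 10 min against buffer-only wells.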
WRN helicase inh: blocks human WRN helicase | Q14191 | WRN helicase unwinding, fluorescent forked duplex, kinetic | Potency, µM (highest dose often 114 µM), without a hit: at the top dose activity change, negative = inhibition, hits mostly inhibitors | 0.46% of 360,000 active | AID 651768; also: % is scaled to controls: 0 for no effect and ±100 for the full control effect; nearly all actives have a fitted effect of over 55% in size
Target sequence (Q14191 whole entry, looked up): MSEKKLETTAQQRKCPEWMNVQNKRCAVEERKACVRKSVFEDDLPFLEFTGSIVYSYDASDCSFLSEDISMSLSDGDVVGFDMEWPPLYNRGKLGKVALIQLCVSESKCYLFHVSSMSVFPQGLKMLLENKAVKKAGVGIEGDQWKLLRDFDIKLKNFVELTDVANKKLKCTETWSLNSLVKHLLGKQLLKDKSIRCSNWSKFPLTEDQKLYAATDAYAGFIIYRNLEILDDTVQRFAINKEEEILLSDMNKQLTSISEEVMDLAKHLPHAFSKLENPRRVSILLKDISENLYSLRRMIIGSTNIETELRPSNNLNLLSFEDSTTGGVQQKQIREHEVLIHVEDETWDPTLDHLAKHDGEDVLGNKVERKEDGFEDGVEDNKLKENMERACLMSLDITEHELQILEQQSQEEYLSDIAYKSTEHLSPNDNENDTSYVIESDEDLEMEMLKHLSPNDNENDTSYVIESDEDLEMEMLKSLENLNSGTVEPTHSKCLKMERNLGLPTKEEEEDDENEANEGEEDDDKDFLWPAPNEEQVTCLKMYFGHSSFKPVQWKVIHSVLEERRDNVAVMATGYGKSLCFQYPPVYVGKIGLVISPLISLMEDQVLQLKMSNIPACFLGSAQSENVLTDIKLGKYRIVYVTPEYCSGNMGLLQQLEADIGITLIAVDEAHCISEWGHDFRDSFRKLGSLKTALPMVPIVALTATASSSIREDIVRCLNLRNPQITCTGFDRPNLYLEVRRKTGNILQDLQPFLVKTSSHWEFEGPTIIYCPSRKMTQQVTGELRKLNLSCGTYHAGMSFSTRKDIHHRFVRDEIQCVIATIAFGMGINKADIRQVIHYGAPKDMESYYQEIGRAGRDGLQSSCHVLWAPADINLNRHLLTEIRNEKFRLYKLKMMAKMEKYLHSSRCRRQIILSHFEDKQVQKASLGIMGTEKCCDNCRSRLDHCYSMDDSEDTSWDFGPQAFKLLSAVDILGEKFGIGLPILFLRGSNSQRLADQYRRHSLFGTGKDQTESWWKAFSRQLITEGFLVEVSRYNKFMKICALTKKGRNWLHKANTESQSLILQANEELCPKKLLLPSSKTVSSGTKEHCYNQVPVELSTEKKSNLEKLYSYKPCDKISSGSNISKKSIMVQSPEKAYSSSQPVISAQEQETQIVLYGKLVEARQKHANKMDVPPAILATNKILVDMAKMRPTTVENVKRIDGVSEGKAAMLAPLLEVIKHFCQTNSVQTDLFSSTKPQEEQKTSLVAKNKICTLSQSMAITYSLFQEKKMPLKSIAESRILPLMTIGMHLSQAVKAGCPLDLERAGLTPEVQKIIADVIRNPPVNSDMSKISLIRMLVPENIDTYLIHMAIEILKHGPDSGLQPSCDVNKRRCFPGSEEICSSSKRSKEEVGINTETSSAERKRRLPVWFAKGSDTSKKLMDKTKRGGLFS
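Enzyme (20 nM final) and test compound sit together 15 min at room temperature before substrate addition. Substrate is a single-forked duplex oligonucleotide (100 nM) labelled with fluorophore and quencher, with 2 mM ATP; helicase unwinding raises red fluorescence, read kinetically.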
POLI inh: DNA polymerase iota (human) inhibition; Q9UNA4; Pol iota fluorescent replication assay, 10 min; Potency, µM (series often up to 115 µM), for the others: at the top dose activity, negative = inhibition, usual class: inhibitors; 1% of 390,000 active
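Fluorescent replication assay read twice, at 0 min and 10 min after adding 50 nM (final) substrate. Enzyme (10 nM) and compounds were first incubated 15 min at room temperature; enzyme-free buffer wells were negative controls.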
Pol beta inh: inhibitors of human DNA polymerase beta. P06746. Pol beta primer extension/strand displacement, fluorescence kinetic. Potency, µM (highest dose often 114 µM), without a hit: top-dose activity change, negative = inhibition, usual class: inhibitors. 1.3% of 340,000 active. AID 485314; also: % is scaled to controls: 0 for no effect and ±100 for the full control effect
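Kinetic readout of DNA synthesis with strand displacement by Pol beta. Compound and 10 nM enzyme sit 15 min at room temperature; 50 nM substrate starts the reaction, read immediately and at 10 min.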
POLH inh: blocks human DNA polymerase eta activity. Q9Y253. recombinant Pol eta, fluorescent DNA replication assay. Potency, µM (top dose mostly 114 µM), inactives show at the highest dose activity change, negative = inhibition, actives largely listed as inhibitors. 1.2% of 390,000 active; also: % is scaled to controls: 0 for no effect and ±100 for the full control effect
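Pol eta at 10 nM preincubated with compounds 15 min at room temperature; reaction started with fluorescent substrate (50 nM final) and read kinetically at 0 and 10 min.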
FEN1 inhibitor: inhibitors of human flap endonuclease 1. 0.35% of 390,000 active. Recombinant FEN1 flap cleavage, fluorescence, 15 min. P39748. AID 588795. Potency, µM (titrated, usually from 114 µM), without a hit: at the highest dose activity change, negative = inhibition, actives largely listed as inhibitors; also: % is scaled to controls: 0 for no effect and ±100 for the full control effect; nearly all actives have a fitted effect of over 65% in size
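With each library titrated from low to high concentration, compounds met 10 nM FEN1 for 15 min at room temperature before 50 nM substrate was added; readings at 0 and 15 min fed four-parameter Hill curve fits.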
* = called active by the depositor; ? = inconclusive; · = no result given; [ ] = dose if it differs, or a comment. Calls follow the shape of the dose curve; as a rule, active = well fitted curve in the direction sought with a large enough effect; inconclusive = small, poorly fitted or top-dose-only effect, or another doubt; inactive = no such curve, though single readings can be large; an effect the other way counts as inactive or inconclusive. Potency is read from the fitted curve at half-maximal effect.

SMILES	POLK inh	WRN helicase inh	POLI inh	Pol beta inh	POLH inh	FEN1 inhibitor
COc1cc(/C=C(\C#N)c2nc3ccccc3[nH]2)ccc1OCc1cccc(C(F)(F)F)c1	-5.9%	·	?	3.55µM*	·	-23.1%
Cc1cc(-c2sccc2Br)nc(-n2cccc2)n1	79.4µM*	-10.9%	?	-20.0%	-14.5%	1.8%
O=C(N/N=C/c1cccnc1)c1cccc(Cl)c1	3.8%	8.3%	29.4%	35.3%	-0.7%	20.2%
C=CC[C@@H]1[C@H](O)CC[C@@]2(C)[C@H]1CC[C@@H]1[C@@H]2CC[C@]2(C)C([C@H](C)CCCC(C)C)CC[C@@H]12 (stereo partly specified)	4.2%[19.4 µM]	·	·	·	·	·
O=C(O)c1ccc(/C=C/c2nc3ccccc3c(=O)[nH]2)cc1	-17.2%	-3.3%[57.1 µM]	?	1.3%	2.4%	23.7%
O=C(NNC(=O)c1ccc(Br)s1)NC1CCCCC1	-16.4%	?	18.7%	22.4µM*	-9.6%	7.6%
CCn1c(SCC(=O)N/N=C/C(C)=C\c2ccco2)nnc1-c1ccccc1	?	-4.8%[11.6 µM]	44.7µM*	28.2µM*	?	7.2%
O=C(O)c1cccc(N2C(=O)c3ccc(C(=O)c4cccc([N+](=O)[O-])c4)cc3C2=O)c1	-39.6%	-6.8%	-29.4%	-8.9%	56.2µM*	-6.5%
COCc1cc(C)nc(OCC(=O)N/N=C/c2ccc(-c3cc([N+](=O)[O-])ccc3C)o2)c1C#N	-4.0%	-3.2%	-7.4%	12.6%	?	-0.6%
O=C(O)c1ccc(NC(=O)C2CC=CCC2C(=O)O)cc1 (stereo unspecified)	-5.5%	-29.6%[57.1 µM]	8.2%	-14.6%	-7.1%	-1.3%
N=c1c(S(=O)(=O)c2ccccc2)cc2c(=O)n3ccccc3nc2n1Cc1ccco1	-15.3%	0.6%[57.1 µM]	?	17.8µM*	?	-11.0%
Cc1ccccc1C(=O)NCCc1sc(-c2ccc(Cl)cc2)nc1C	1.3%[60.1 µM]	·	-21.7%	-3.2%	-2.1%	2.7%
CC(C)NC(=O)CN1C(=O)c2cccnc2Sc2ccccc21	6.8%	·	-9.6%	26.3%	-2.4%	-4.5%
c1ccc2c(c1)SCc1c-2[nH]c2ccccc12	4.9%[60.1 µM]	·	·	·	·	·
CC(C)C(=O)OC1=CN(Cc2ccccc2)S(=O)(=O)c2ccccc21	-5.4%	·	13.4%	2.6%	-22.2%	4.4%
O=C(CSc1nc2ccccc2c(=O)n1Cc1ccco1)NCc1ccccc1	-3.4%	-5.5%[57.1 µM]	-9.1%	·	11.7%	-9.8%
CCN(CC)c1ccc(/C=C/C(=O)c2ccc(Br)cc2)cc1	-13.8%	22.4µM*	?	?	?	?
O=C(Nc1ccc2nc(-c3cccs3)[nH]c2c1)c1cccs1	-10.5%	-35.1%	?	3.4%	?	-10.3%
CC(C)n1c(SCC(=O)Nc2nncs2)nnc1-c1ccco1	79.4µM*	?	15.8µM*	20µM*	7.94µM*	?
NC(=O)[C@H]1O[C@@H](O)[C@H](O)[C@@H](O)[C@@H]1O	-0.7%[19.4 µM]	·	·	·	·	·
CNC(=O)c1ccsc1NC(=O)c1sc2ccccc2c1Cl	?	-21.8%	?	14.1µM*	?	-9.0%
O=C(NC1CCCCC1)c1ccc(CSc2nc3ccncc3n2Cc2ccccc2F)cc1	13.3%	·	?	4.8%	-4.3%	18.5%
COc1ccc(N=Cc2cc(Cc3ccccc3Cl)cc([N+](=O)[O-])c2O)cc1OC	-15.8%	1.9%	?	0.6%	28.2µM*	-26.3%
CCC1CCCCN1C(=O)Cn1c(=O)n(-c2ccccc2C(F)(F)F)c(=O)c2c(C)c(C(=O)N(C)C)sc21 (stereo unspecified)	0.7%[60.1 µM]	·	31.8%	23.3%	-14.6%	-3.7%
CC1CCC/C(=N\Nc2ccc(Cl)c(C(=O)O)c2)C1 (stereo unspecified)	?	?	?	31.6µM*	8.91µM*	-20.9%
SMILES	POLK inh	WRN helicase inh	POLI inh	Pol beta inh	POLH inh	FEN1 inhibitor
CC(=O)N=c1sc2nc3ccccc3nc2n1N(C(C)=O)C(C)=O	-19.5%	7.5%[11.6 µM]	?	4.1%	-9.8%	79.4µM*
O=C1NC(=O)/C(=C\c2ccc(Sc3ccc(Cl)cc3)o2)N1	-26.0%	-16.8%	?	35.5µM*	?	7.5%
CC(C)c1onc(-c2c(Cl)cccc2Cl)c1COc1ccc(/C=C/c2cccc(C(=O)O)c2)c(Cl)c1	29.9µM*	·	·	·	·	·
CC1=C(C(=O)Nc2ccc(C)cc2C)C(c2ccccc2F)n2nc(SCC(=O)c3ccc(C)cc3)nc2N1 (stereo unspecified)	-10.2%[60.1 µM]	·	23.1%	-16.8%	-3.9%	11.4%
Cc1nc(S/C(=C\c2ccc(OCc3ccccc3Cl)cc2)C(=O)O)n[nH]1	5.9%	-13.2%[57.1 µM]	?	1.5%	31.6µM*	4.6%
O=C(Nc1cccc([N+](=O)[O-])c1)c1cccc(C(=O)Nc2cccc([N+](=O)[O-])c2)c1	-9.2%	2.7%	-13.8%	1.12µM*	1.6%	-19.9%
C=C(CC[C@]12OC(C(=O)O)C(O)(C(=O)O)C(C(=O)O)(O1)C(OC(=O)/C=C/[C@@H](C)C[C@@H](C)CC)C2O)[C@@H](OC(C)=O)[C@H](C)Cc1ccccc1 (stereo partly specified)	79.4µM*	·	?	·	·	-1.4%
COC(=O)c1cccc(NC(=O)CSc2nc(O)c(-c3ccccc3)c(=O)[nH]2)c1	?	-7.5%[11.6 µM]	?	?	25.1µM*	10.0%
C/C=C\C=C/C(=O)Nc1cccc(C2=NOC3(C2)C[C@@H](C(N)=O)N(C(=O)c2ccc(Cl)cc2)C3)c1 (stereo partly specified)	-1.8%	4.3%	4.0%	-9.7%	-9.0%	10.2%
CC(=O)CS(=O)(=O)c1ccc(Oc2ccc(S(=O)(=O)CC(C)=O)cc2)cc1	?	-18.4%	?	31.6µM*	?	-10.7%
CCCCCCCCCC[n+]1cc(Br)cc(Br)c1	-6.2%	·	20.7%	·	·	-10.8%
O=C1/C(=C/c2ccco2)Cc2ccccc21	?	-17.4%	?	?	-4.3%	-16.3%
CC[C@]12c3[nH]c4ccc(Cl)cc4c3CCN1C(=O)[C@@H](CC(=O)NCCCn1ccnc1)C[C@@H]2C(=O)N1CCN(C(=O)C2CC2)CC1	13.9%	-0.8%[11.6 µM]	89.1µM*	·	-5.6%	-0.7%
Cc1ccc(-c2nn3c(C)nnc3s2)cc1NC(=O)c1ccc(-c2ccc(Cl)cc2Cl)o1	?	?	?	3.98µM*	?	56.2µM*
Cc1ccc2nc3c(cc(S(=O)(=O)c4ccccc4)c(=N)n3Cc3ccco3)c(=O)n2c1	-9.1%	-2.6%	-9.1%	7.94µM*	-0.3%	-13.4%
COc1cccc(NC(=O)Cn2nnc(C(=O)NCCc3ccccc3)c2N)c1	-33.5%	-14.9%[11.6 µM]	31.6µM*	?	8.2%	12.2%
Cc1ccc2c(c1)-c1c(cnc3cc(-c4ccc(F)cc4)nn13)CO2	-12.6%	·	5.4%	-14.7%	-8.1%	-4.3%
O=C(Nc1ccccc1C(=O)O)c1ccccc1	-13.1%	-8.8%	?	31.6µM*	-17.6%	7.1%
CCc1ccc(NC(=O)Cn2c(=O)ccc3cc(S(=O)(=O)N4CCCC4)ccc32)cc1	-2.0%[60.1 µM]	·	18.3%	6.8%	89.1µM*	-5.3%
